# Assay results published in PubChem BioAssay (Tox21).
# Inconclusive results are not listed. Values without a mark were called inactive. Calls come from the whole dose curve; as a rule, active = well fitted cell-killing curve with a large enough effect in the repeat runs; inconclusive = weak or mixed curves, or effect the other way; inactive = flat fitted curve, though single readings scatter. Where a SMILES comes first, the peptide text is derived from it.
# Assay: qHTS RealTime-Glo MT Cell Viability Assay in HEK293 cells - 8 hour (AID 1224887); note: top concentration of the series differs between compounds; nearly all actives have a fitted effect of over 50% in size
# Settings: RealTime-Glo luminescence; series mostly up to 76.8 µM; activity change, negative = cytotoxicity: at the top concentration
# Source text: U.S. Tox21 Program National Center for Advancing Translational Sciences [NCATS] NIH Chemical Genomics Center [NCGC] U.S. Environmental Protection Agency [EPA] National Institutes of Environmental Health Sciences [NIEHS] National Toxicology Program [NTP] U.S. Food and Drug Administration [FDA] Tox21 Assay Overview: Measure of cell viability is critical in the cell-base assay. Analysis of cell viability is necessary for the characterization of cell responses to cytotoxic drugs and environmental stress. A RealTime-Glo MT Cell Viability Assay to monitor cell viability in real time of continues cell culture during 40 hours of compound treatment was used to screen Tox21 10K library compounds in Hek293 cells. The RealTime-Glo MT Cell Viability Assay is a nonlytic, homogeneous, bioluminescent method to measure cell viability in real time using a simple, plate-based method. The assay involves adding NanoLuc luciferase and a cell-permeant prosubstrate to cells in culture. Viable cells reduce the proprietary prosubstrate to generate a substrate for NanoLuc luciferase. This substrate diffuses from cells into the surrounding culture medium, where it is rapidly used by the NanoLuc Enzyme to produce a luminescent signal. The signal correlates with the number of viable cells, making the assay well suited for cytotoxicity studies.
# Tox21 Assay Protocol Summary: The mixture of Hek293 cell suspension and reagents were dispensed at 600cells/6 ul/well in 1536-well tissue culture treated black solid bottom plates using a Multidrop dispenser. After the assay plates were incubated at a 37 C/5% CO2 incubator for 5 hours, 23 nL of compounds dissolved in DMSO, positive and negative controls was transferred to the assay plate by a pintool work station. The plates were incubated at 37 C for 40 hours. The luminescence intensity were measured at 0h, 8h, 16h, 24h, 32h and 40h time points using ViewLux plate reader during compound treatment.
# % is set by controls: 0 for no effect and ±100 for the full control effect.
row,SMILES,"activity change, negative = cytotoxicity"
1,CC1(C)CC(OC(=O)CCCCCCCCC(=O)OC2CC(C)(C)NC(C)(C)C2)CC(C)(C)N1,1.91% [at 15.8 µM]
2,COc1cc(/C=C/C(N)=O)cc(OC)c1OC,-0.552% [at 35.3 µM]
3,O=C(NCN1CCOCC1)c1cnccn1,-0.735% [at 35.3 µM]
4,CC(C)NCC(O)c1ccc2ccccc2c1 (stereo not given),-16.2% [at 35.3 µM]
5,CC(=O)N[C@@H](CO)C(=O)N[C@@H](CC(=O)O)C(=O)N[C@@H](CCCCN)C(=O)N1CCC[C@H]1C(=O)O (Ac-SDKP-OH),0.714% [at 35.3 µM]
6,Cc1cc(-c2ccccc2)nnc1NCCN1CCOCC1,0.846% [at 35.3 µM]
7,Cc1c(Cl)cccc1Cl,2%
8,Cc1cccc(Cl)c1,-6.37%
9,Fc1ccccc1,9.29%
10,NCc1ccc(S(N)(=O)=O)cc1,2.07% [at 35.3 µM]
11,CC/C=C\CCOC(=O)c1ccccc1O,9.01%
12,CC(=O)Nc1ccc(OC(=O)c2ccccc2OC(C)=O)cc1,2.54% [at 35.3 µM]
13,COC(=O)c1ccccc1C(=O)O,1.13%
14,CC(C)=CCC/C(C)=C/COC=O,-0.904%
15,CCCCSCCCC,4.5%
16,O=[N+]([O-])c1c(Cl)cc(Cl)cc1Cl,-10.8%
17,CC(C)CO,-3.32%
18,CC(CO)(CO)CO,-1.46%
19,CC1(C)[C@H]2CC[C@](C)(C2)[C@H]1O,1.68%
20,CCC(=O)c1c(O)cc(O)cc1O,-1.17% [at 35.3 µM]

row,SMILES,"activity change, negative = cytotoxicity"
1,CC(C)=CCC[C@@](C)(O)[C@H]1CC=C(C)CC1,-0.0354% [at 35.3 µM]
2,CN(C)C(C)(C)CO,9.14%
3,Cn1c(=O)c2c(ncn2CCO)n(C)c1=O,4.53% [at 35.3 µM]
4,CCCCCCCCCCOC(C)=O,0.789%
5,CC/C(C)=N\O[Si](C)(O/N=C(\C)CC)O/N=C(\C)CC,-0.269%
6,CCCC(CC)c1ccccc1 (stereo not given),20.3%
7,CC1=C(C(=O)O)N2C(=O)[C@@H](NC(=O)[C@H](N)c3ccccc3)[C@H]2SC1,0.208% [at 35.3 µM]
8,CCOC(=O)CC1(C)OCC(C)O1 (stereo not given),-2.8%
9,NCC1(Cc2noc(=O)[nH]2)CCCCC1,7.99%
10,CC(=O)CCc1ccc(OC(C)=O)cc1,0.692%
11,CC(N)CCCC(C)(C)O (stereo not given),6.59% [at 35.3 µM]
12,CN(C)CCCO[C@@H]1[C@H]2OC(C)(C)O[C@H]2O[C@@H]1C(O)CO (stereo not given in full),5.85% [at 35.3 µM]
13,CC(=O)C(C)O (stereo not given),16.9%
14,CCCCCCC1(C)CCC(=O)O1 (stereo not given),8.19%
15,Cc1c(C(=O)c2c[nH]n(C)c2=O)ccc(S(C)(=O)=O)c1C1=NOCC1,7.38% [at 35.3 µM]
16,C=C(C)[C@@H]1CC=C(C)C(=O)C1,-3.55%
17,CC1CC(=O)CC(C)(C)C1 (stereo not given),15.9%
18,N[C@@H](Cc1ccc(O)cc1)C(=O)O,10.4% [at 6.97 µM]
19,C/C(CC(C)C)=N\O,-0.0478%
20,C=C(C)[C@@H]1CC=C(C)CC1,1.39%
